Assay outcomes from PubChem BioAssay.
TRHR ag: activates the human TRH receptor | P34981 | TRHR cells, calcium flux fluo-8, FDSS agonist mode | activation, % at 2 µM | actives 0.18% (n = 360,000) | AID 493084; in the data active means activation above about 30%
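Fluo-8-loaded TRHR cells; 10 s baseline, compound added, kinetic Ca2+ fluorescence read 1/s, agonist mode.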
GLP1R inv ag: acts as inverse agonist at human GLP-1 receptor; P43220; HEK293 GLP-1R CRE-luciferase, luminescence, 24 h; GLP-1R form is constitutively active; Potency, µM (series often up to 38.3 µM), hits mostly inhibitors; actives 1.6% (n = 410,000); further: nearly all actives have a fitted effect of over 55% in size
Target sequence (P43220 whole entry, looked up): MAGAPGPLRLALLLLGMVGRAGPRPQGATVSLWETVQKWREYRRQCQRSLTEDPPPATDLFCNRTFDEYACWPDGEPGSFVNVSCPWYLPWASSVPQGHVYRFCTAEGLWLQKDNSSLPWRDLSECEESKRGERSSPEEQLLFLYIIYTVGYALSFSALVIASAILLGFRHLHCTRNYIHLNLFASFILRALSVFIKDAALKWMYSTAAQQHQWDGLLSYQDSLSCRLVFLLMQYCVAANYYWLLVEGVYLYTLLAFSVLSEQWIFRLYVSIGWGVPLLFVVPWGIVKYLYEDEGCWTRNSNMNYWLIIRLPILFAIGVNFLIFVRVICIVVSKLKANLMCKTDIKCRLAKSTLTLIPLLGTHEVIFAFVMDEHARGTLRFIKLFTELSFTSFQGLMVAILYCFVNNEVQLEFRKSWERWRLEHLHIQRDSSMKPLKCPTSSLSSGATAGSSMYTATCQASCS
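Luminescence readout: a drop in cAMP-driven luciferase signal flags inverse agonism at a constitutively active GLP-1R stably expressed in HEK293. Compound exposure lasted 24 hr at 37 deg C, 5% CO2.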
GLP1R ag: GLP-1 receptor (human) agonism; P43220; HEK293 GLP-1R CRE-luciferase, luminescence, 4-6 h; cells express a hypersensitive GLP-1R form; Potency, µM (series often up to 45.6 µM), actives largely listed as activators; actives 0.007% (n = 380,000); AID 624172
PTHR1 agonist: agonists of human PTHR1 parathyroid hormone receptor; Q03431; HEK293 GP2 PTHR1 cells, GloSensor cAMP luminescence, 1 h; Potency, µM (highest dose often 115 µM), hits mostly activators; actives 0.075% (n = 410,000); further: nearly all actives have a fitted effect of over 55% in size
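HEK-293-derived GP2 cells expressing PTHR1 and a GloSensor cAMP reporter, 3,000/well, plated overnight, given luciferin plus IBMX (each 0.5 mM as added) for 1 h at 37 °C, then compound for 1 h at 37 °C. Luminescence was read after 15 min at room temperature.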
GLP1R cytotox: cytotoxicity in counter-screen for GLP-1R inverse agonists; AID 624418; HEK293 cAMP-luciferase reporter cells, luminescence, 24 h; Potency, µM (doses to about 38.3 µM), actives largely listed as inhibitors; actives 0.13% (n = 410,000);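 further: loss of luciferase light is scored as toxicity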
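Compound-treated cells are incubated 24 hr at 37 deg C under 5% CO2 after a 12 hour attachment period, then luciferase detection reagent is added and luminescence is measured following 12 min at room temperature; lowered signal indicates toxicity.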
TRHR PAM: TRH receptor (human) allosteric enhancement | enhancement, % at 2 µM | TRHR cells, fluo-8 calcium fluorescence, EC20 TRH enhancement | AID 493056 | P34981 | actives 0.66% (n = 360,000); in the data active means enhancement above about 30%
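TRHR-expressing cells loaded with fluo-8 calcium dye were read kinetically (ex 480/em 530) during compound addition, then stimulated with an EC20 of TRH (10 nM final). Enhancement of the Gq-mediated intracellular calcium response was scored.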
Each line names hits and unclear results; the compound was inactive in the other large screens; ! = not confirmed by another sample. Most compounds without a hit are left out; they make up all but 2.4% or so of the library. Unless noted, the call rests on the fitted dose curve; in most records, active means well fitted curve in the direction sought with a large enough effect; inconclusive means small, poorly fitted or top-dose-only effect, or another doubt; inactive means no such curve, though single readings can be large; an effect the other way counts as inactive or inconclusive.

Cc1ccccc1C(=O)Nc1nnc(S(=O)(=O)N2c3ccccc3CC2C)s1 (stereo not given)	GLP1R inv ag 11µM (no result: GLP1R ag)
O=C(c1ccoc1)N1CCC2(CC1)Oc1ccc(F)cc1C(=O)C21CC(c2ccccc2)=NO1 (stereo not given)	none
O=C(COc1ccccc1-c1nc(-c2ccccc2)no1)Nc1ccccc1[N+](=O)[O-]	TRHR PAM 41 (no result: GLP1R ag)
COc1ccc(C2CC(O)(c3ccccc3)Oc3cc(OC)c(OC)c(OC)c32)cc1 (stereo not given)	GLP1R inv ag inconclusive
COc1ccc(NC(=O)c2oc3ccccc3c2NC(=O)COc2ccc(F)cc2)c(OC)c1	TRHR PAM 38.7
CN(C)CCCN(C(=O)c1ccc(S(=O)(=O)N(C)Cc2ccccc2)cc1)c1nc2cc3c(cc2s1)OCO3	GLP1R inv ag 7.08µM, GLP1R cytotox inconclusive
COC(=O)C1(C)CCCC2(C)C3CCC(C(C)C)C(CO)C3C(CO)CC12 (stereo not given)	GLP1R inv ag 10µM, GLP1R cytotox inconclusive (no result: TRHR ag, TRHR PAM)
Cc1cccc(N(CC(=O)NC(C)C)C(=O)CCC(=O)Nc2ccccn2)c1	none
Cc1ccc(C(=O)NC2(C(Cl)Cl)N=C(c3ccccc3)N=C2N)cc1 (stereo not given)	none
Fc1ccc(NC(=S)NC2CCN(Cc3ccccc3)CC2)cc1	GLP1R inv ag inconclusive
Cc1cc(NCCCN2CCOCC2)n2nc(C)c(-c3ccc(F)cc3)c2n1	GLP1R inv ag inconclusive
COc1ccccc1CNC(=O)CCC1N=C2c3ccccc3N=C(SCC(=O)Nc3ccc(N(C)C)cc3)N2C1=O (stereo not given)	none (no result: GLP1R ag)
COc1ccc(NC(=S)N2CCC(c3ccc(C)cc3)C2)cc1 (stereo not given)	GLP1R inv ag inconclusive
O=C(NCC1CCCN(C2Cc3ccccc3C2)C1)c1cccs1 (stereo not given)	none
C[C@H](O)[C@@H]1CN2CCc3c([nH]c4ccc(-c5ccc6c(c5)OCO6)cc34)[C@@H]2C[C@@H]1N(C)C(=O)Nc1ccc(F)cc1	GLP1R inv ag 4µM, GLP1R cytotox inconclusive (no result: TRHR ag, TRHR PAM)
O=C(CSc1nnc(Cc2cccs2)n1Cc1ccco1)Nc1ccc(Cl)cc1Cl	GLP1R inv ag inconclusive, PTHR1 agonist inconclusive
O=C(NCC1CCCO1)C(=O)NCC(c1ccco1)N1CCN(c2ccccc2F)CC1 (stereo not given)	GLP1R inv ag inconclusive
O=C1NC2(CCCCCC2)C(=O)N1Cc1ccc(F)cc1Cl	GLP1R inv ag inconclusive
COc1ccc(-c2nn(-c3ccccc3)cc2/C=N/Nc2ccc3ccccc3n2)cc1OC	GLP1R inv ag inconclusive, GLP1R cytotox 13µM
CC(=O)c1ccc(N2C(=O)N(Cc3cccc(C(F)(F)F)c3)c3ccccc3S2(=O)=O)cc1	GLP1R inv ag 10µM
Cc1ccc(-c2noc(-c3ccccc3OCC(=O)Nc3ccccc3[N+](=O)[O-])n2)cc1	none (no result: GLP1R ag)
Cc1cccc(C2=NN(c3ccccc3)[C@@H](C(=O)N3CCOC3=O)[C@@H]2c2ccc(F)cc2)c1	GLP1R inv ag 12.6µM (no result: TRHR ag, TRHR PAM)
CC(C)Oc1ccc(C(CCN)C2CCCCC2)cc1 (stereo not given)	GLP1R inv ag 10µM, GLP1R cytotox inconclusive
COc1ccc(-c2cc3nc(C)cc(N)n3n2)cc1	GLP1R inv ag 7.9µM, TRHR PAM 30
O=C(NC(=S)Nc1ccccn1)c1ccccc1	GLP1R inv ag 10µM, GLP1R cytotox inconclusive
COC(=O)Cc1c(C)c2ccc(OCC(=O)N3CCC(C)CC3)c(C)c2oc1=O	none
CCCCSc1nc(O)c(C2OC(=O)c3c2ccc(OC)c3OC)c(=O)n1-c1ccccc1 (stereo not given)	GLP1R inv ag inconclusive, TRHR PAM 31.0
CC1(C)C([N+](=O)[O-])C(c2ccc(O)cc2)NC(c2ccc(O)cc2)C1[N+](=O)[O-] (stereo not given)	GLP1R inv ag inconclusive
O=c1c2c(nc3nc(NCc4ccccc4Cl)[nH]n13)CCC2	none (no result: GLP1R inv ag, GLP1R ag, PTHR1 agonist, GLP1R cytotox)
CCN1CCN(Cc2ccc(NC(=O)c3cc(NC(=O)c4cnnc5ccccc45)cc(OC)c3)cc2C(F)(F)F)CC1	GLP1R inv ag 8.9µM!, GLP1R cytotox inconclusive
CCc1ccc2nc(Nc3ccc(OC)cc3OC)c(C#N)cc2c1	none
Cc1cc(=O)n(CC(=O)N2CCCCC2)c2c1c(C)nn2C	none (no result: GLP1R ag)
CC(NCC(O)COCCC12CC3CC(CC(C3)C1)C2)c1ccccc1 (stereo not given)	GLP1R inv ag 11.2µM, GLP1R cytotox inconclusive
COc1cc(N)ccc1Nc1c2ccccc2nc2ccccc12	none (no result: TRHR ag, TRHR PAM)
O=S(=O)(c1ccccc1)N1CCC(O)(CN2CCN(c3ccccc3)CC2)CC1	none
CN(C)C(=O)c1cn(-c2ccccc2)nc1-c1cccs1	none
CN(C(=O)c1cnc2n(c1=O)CCS2)C1CCCCC1	none
CCOc1cccc2sc(N(CCCN(C)C)C(=O)c3ccc(S(=O)(=O)N(CC)Cc4ccccc4)cc3)nc12	GLP1R inv ag 3.98µM, GLP1R cytotox inconclusive
COC(=O)C1=C(C)NC(=O)C1(NC(=O)c1ccccc1C)C(F)(F)F (stereo not given)	none
O=C(Cc1cccc2ccccc12)NC(NC(=S)Nc1ccccc1Cl)C(Cl)(Cl)Cl (stereo not given)	GLP1R inv ag 4.5µM
CN1CCN(c2ccc(NC(=O)c3ccc(-c4ccc(Cl)cc4)o3)cc2)CC1	GLP1R inv ag 4µM, GLP1R cytotox inconclusive
OCc1cccc(-c2cnc3c(Nc4cccc(OC(F)(F)C(F)F)c4)nccn23)c1	GLP1R inv ag 13µM (no result: TRHR ag, TRHR PAM)
CCN1/C(=C/c2ccc3ccccc3[n+]2CC)C=Cc2ccccc21	GLP1R inv ag inconclusive, GLP1R cytotox 4.5µM
CCCCOc1ccc(C(=O)NCC(=O)NCCOc2ccc(C)cc2)cc1	TRHR PAM 32
NS(=O)(=O)c1ccc(NC=C2C(=O)OC3(CCCCC3)OC2=O)cc1	PTHR1 agonist inconclusive, TRHR PAM 32.9
Cc1cc(C)c2sc(N(CCCN(C)C)C(=O)c3ccc(S(=O)(=O)N(C)Cc4ccccc4)cc3)nc2c1	GLP1R inv ag 11.2µM, GLP1R cytotox inconclusive
O=C(CSc1nnnn1C1CCCCC1)Nc1cccc(NC(=O)c2ccco2)c1	GLP1R inv ag 7.08µM
Cc1ccc(CSCc2nnc(SCC(=O)N3CCN(c4ccccc4)CC3)n2C)cc1	GLP1R inv ag 7.9µM
C=CCNC(=O)C1CCN(C(=O)c2ccc(-c3ccccc3)cc2)CC1	none
Cc1c(C)n(C(=O)CN2CCC(C)CC2)c2ccccc12	TRHR PAM 35.2
CC(C)CC(N)c1csc(NC(=O)Nc2ccccc2C(C)C)n1 (stereo not given)	GLP1R inv ag 10µM, GLP1R cytotox inconclusive (no result: TRHR ag, TRHR PAM)
COc1ccccc1CNC(=O)CSC(=S)N1CCCC1	none
COc1ccc(Br)cc1CNC(=O)c1ccc(-n2c(C)cc3c2CCC(C)C3)cc1 (stereo not given)	none (no result: GLP1R ag)
